Source: PubChem BioAssay AID1508600 (Functional Genomics Laboratory (NCATS/FGL), 2020)
About 3,700 (7%) of roughly 53,000 sequences were called active. Many of the other results were omitted from the sample, so actives are more common in it than they were. A number with no mark means an inactive call.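 How the source made its calls: active means gene knockdowns whose robust z-score for IL-1 alpha signal is at least 2 or at most -2, so actives lie on both sides; inactive means the rest.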

Assay: Components of the Cytosolic LPS Sensing Pathway: Gene Identification via Genome-wide siRNA Screen;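 further: robust z of the log signal after scaling to non-targeting control siRNA wells of the plate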
Details: RAW264.7 macrophages, IL-1a HTRF, actives lie on both sides, screened at 100 nM (by protocol), cells primed 5 h with Pam3CSK4 first
How it was run: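 RAW264.7; siRNA 100 nM final, RNAiMAX, 48h 37 degrees C; Pam3CSK4 5 h; LipidA + TransIT-TKO 24 h; IL-1a HTRF; CellTiter-Glo viability; robust z vs negative-control median.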

Row | Sequence | z-score
1 | GGUACAAUCCCAGAUUUGATT against Smc3 | -2.37 (active)
2 | GGAAAUCAUCUUUUCAGAUTT against Slc7a12 | -0.443
3 | GGAGCUAGCCAACUUCGAUTT against Lsr | -0.182
4 | GGAUCAAUGGUGUCUUUGUTT against Pdzk1 | -2.2 (active)
5 | CCAUCGACUGUUUCAUCCUTT against Olfr987 | -0.915
6 | CCAGGAAGUUACAAUUCAATT against Ccpg1 | 0.181
7 | GGAAGUGCUACUUUCUGGGTT against Tmem178 | 1.74
8 | GCUUAGACAACGACAUUUCTT against Mcoln3 | 2.04 (active)
9 | CGAGGUGCUAAUCUGGCCUTT against Dctpp1 | 0.241
10 | GCUCUACAUCGAAUUGCUGTT against Lig4 | 4.14 (active)
11 | GGAUUAUGGGAAUUAACUATT against Mpdz | 1.06
12 | GCUGCUUUGCUAUCUCCUGTT against Apof | -2.25 (active)
13 | CCGUUGUAUAUACCAGUAUTT against Syt1 | 0.218
14 | GGCAAGGCUACUACUUGCATT against Fgf14 | -0.117
15 | GGAAGACUUGGCUACACAATT against Rab40c | -1.04
16 | GGUCCACAGUACCACAUAATT against Tespa1 | -3.2 (active)
17 | GGAGAGAUCAUACACUUUGTT against BC048679 | 0.43
18 | CCUGCUAAGUGAAUUUGUGTT against Cmpk1 | 2.18 (active)
19 | GCCCUACCUUGAAUCCCAUTT against Olfr532 | -1.75
20 | GGACUAUGGUGGGAACUAGTT against Tas2r119 | -0.564
21 | CGGCGGUUUAAUGAAAAUATT against Cbfa2t2 | -2.58 (active)
22 | GGAGAACAAAGUAUUGGUGTT against Cacna1f | 0.388
23 | GGGUAACAACCAUGUCCGUTT against Pspn | 1.26

Row | Sequence | z-score
24 | GCAUGACCUCAGGUUUUCUTT against Il20rb | 1.57
25 | CGGUGUACGAGUUAGAGAATT against Crybb3 | 1.75
26 | GGUGGAGGCAGGAAAAUCUTT against Mrpl57 | -0.808
27 | GGGUUUCCAGUACCUCAAUTT against Serpina6 | -1.28
28 | CCGGACCAUCUUCGACAGUTT against Pmepa1 | -0.783
29 | CCUAUUGUGAGCUUAAUGCTT against Nrxn2 | -0.74
30 | GGAAUGAAAGUUCCACUAUTT against Emcn | -0.633
31 | GGAGAAGCAUUAUUUUGAATT against Myb | 0.798
32 | GGUUAUUAAGUAGCUUUUCTT against Dtx1 | 1.64
33 | GGAUUCUUUGGUCUAUUUCTT against Pudp | -0.308
34 | GGCUGGUACAAAGUUUUAGTT against Mpv17 | 2.55 (active)
35 | AUCUAUUCGAAUCAGGAAGTT against Epsti1 | -0.102
36 | GGAAGUAAAGCUCUACAAGTT against Vps28 | 0.236
37 | GGGAAACACCUGGGUGCUUTT against Ctrl | -1.07
38 | GCUGUGUCACUACUUCGAUTT against Rpp40 | 1.32
39 | GGGAGAUGCAACAACAAGATT against Epx | -0.847
40 | GGAGUUUGCCAGUGAAUUUTT against Ptpn22 | -0.603
41 | GGAAGAAGCUCUAUGCUGATT against Fbxo9 | -0.589
42 | GGGUGUUUUUAAGUGUCCCTT against Zfp574 | 0.475
43 | GGAGAAACUGGACAACCUGTT against Eno2 | 4.12 (active)
44 | GCCUCAUUAUAAAUCACACTT against Bclaf3 | 0.752
45 | GGAAUGGUAUCAGACUUCUTT against Tarm1 | 1.54
46 | AUUGGACUUCUACAUGGCUTT against Olfr207 | 1.43

Row | Sequence | z-score
47 | CCUCCUGACCUUAAUCUUGTT against P2rx1 | 0.507
48 | GGACUUACCUUUAACCAACTT against Slc30a4 | 0.42
49 | GGAAGAUAACCAUUUUGAATT against Setd4 | -0.777
50 | GGAUCAUGCAGACAUGCUGTT against Ggcx | -0.278
51 | GGAGACACUCGUCCUUUAUTT against Cyp20a1 | -1.27
52 | CCUGUAGGGCUUUUUGAAATT against Mex3a | 0.843
53 | GACCAUCUCCUUUACGGGCTT against Olfr71 | 0.133
54 | GGACUGUGAUUGUUUCAGATT against Mep1a | -0.0817
55 | GGAAGGAAGCUAAAAAACGTT against Gnl3 | 2.24 (active)
56 | GGGAGGAAAUGAAUGAAUUTT against Gypc | 0.686
57 | GGAAUUCUUCAUCCAUGGATT against Olfr570 | -2.66 (active)
58 | GGCUCACGAGGAACUAAAUTT against Ift52 | 0.115
59 | CGGCACUAGGAAGCUUUUATT against Inpp5a | -0.185
60 | GCCAAGCUUACUCAGAUUUTT against Mslnl | 2.45 (active)
61 | CCAAGAUACCUUUUUUGAGTT against Paox | 0.455
62 | GGGAUUGUAACAGCAUCCCTT against Epha6 | 0.594
63 | GGUGUAUAGCUGUUGUGGGTT against Dennd2d | -1.41
64 | GGAGGAUAUGAGCAAGUACTT against Isg20 | -0.476
65 | CCACCUUGUUGAGUGGCACTT against Smarcd3 | -0.177
66 | GGUCAUUGAGCUGAUGGACTT against Elovl1 | 4.34 (active)
67 | GCUACGUUUUUUACCUCCATT against Bak1 | 0.0106
68 | GUGAGUAGGUAGGAAGCAUTT against Cd200r2 | -2.56 (active)
